Inconclusive results are not listed. A call without a number means that no potency is given here. Active and inactive are the calls of the source. The call rests on the fitted dose curve.
Assay: qHTS assay to identify small molecule agonists of the NFkB signaling pathway - cell viability counter screen (AID 1159515); further: nearly all actives have a fitted effect of over 55% in size
Settings: NFkB-bla ME-180 viability, CellTiter-Glo luminescence, 5 h; series mostly up to 61 µM
In short: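 Plate 2,000 NFkB-bla ME-180 cells/well; incubate overnight. Add compounds, 5 hr at 37 C. Add FRET substrate, 1.5 hr RT. Add CellTiter-Glo, 30 min RT; read luminescence.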

For `CC1=CC(=O)CC(C)(C)C1`, which Potency is on record?
The Potency was “inactive”.

Which Potency does the source give for `Clc1cccc(Cl)c1NC1=NCCN1` here?
The Potency was “inactive”.

With `CC1(C)C(=O)N(Cl)C(=O)N1Cl` as the molecule, how does the Potency read?
The Potency was “inactive”.

Which Potency does the source give for `CCCCCCCC(=O)O` here?
The Potency was “inactive”.

With `O=C1O[C@H]([C@H](O)CO)C(O)=C1O` as the molecule, how does the Potency read?
The Potency was “inactive”.

For `CS(=O)(=O)c1ccc(Cl)cc1`, which Potency is on record?
Its Potency is “inactive”.

Which Potency does the source give for `OB(O)O` here?
The Potency was “inactive”.

Which Potency does the source give for `CC(=O)OCc1ccc2c(c1)OCO2` here?
The Potency was “inactive”.

Which Potency does the source give for `CCCCCCCCCCCCCC(=O)O` here?
Its Potency is “inactive”.

Which Potency does the source give for `CC1(C)[C@@H](O[C@H]2O[C@H](C(=O)O)[C@@H](O)[C@H](O)[C@H]2O[C@@H]2O[C@H](C(=O)O)[C@@H](O)[C@H](O)[C@H]2O)CC[C@]2(C)[C@H]3C(=O)C=C4[C@@H]5C[C@@](C)(C(=O)O)CC[C@]5(C)CC[C@@]4(C)[C@]3(C)CC[C@@H]12` here?
The Potency was “inactive”.

With `Cc1ccncc1` as the molecule, how does the Potency read?
Its Potency is “inactive”.

Which Potency does the source give for `O=Cc1ccc(CO)o1` here?
Its Potency is “inactive”.

Which Potency does the source give for `CC(=O)Nc1ccc(CC(=O)O)cc1` here?
The Potency was “inactive”.

Which Potency does the source give for `COc1cc(NC(=O)CC(C)=O)c(OC)cc1Cl` here?
The Potency was “inactive”.

Which Potency does the source give for `CC(COCC(C)OC(=O)c1ccccc1)OC(=O)c1ccccc1` (stereo not given) here?
Its Potency is “inactive”.

Which Potency does the source give for `CC(C)c1ccc(C(C)C)cc1` here?
The Potency was “inactive”.

Which Potency does the source give for `CCN(CC)CCNC(=O)c1ccc(N)cc1` here?
Its Potency is “inactive”.

With `O=C(NCC1CCCCN1)c1cc(OCC(F)(F)F)ccc1OCC(F)(F)F` (stereo not given) as the molecule, how does the Potency read?
Its Potency is “inactive”.

With `C[n+]1ccn(CCO)c1` as the molecule, how does the Potency read?
Its Potency is “inactive”.

Which Potency does the source give for `C=CC(=O)NCOCCCC` here?
Its Potency is “inactive”.

Which Potency does the source give for `O=[N+]([O-])c1cc(C(F)(F)F)ccc1Cl` here?
Its Potency is “inactive”.

Which Potency does the source give for `CCCCC(=O)O` here?
Its Potency is “inactive”.

Which Potency does the source give for `C1CCCNCC1` here?
The Potency was “inactive”.

With `COc1ccc2cc3[n+](cc2c1OC)CCc1cc2c(cc1-3)OCO2` as the molecule, how does the Potency read?
Its Potency is “inactive”.

With `Nc1nc(N)c2nc(-c3ccccc3)c(N)nc2n1` as the molecule, how does the Potency read?
The Potency was “inactive”.

Reference: PubChem BioAssay (Tox21)
